hcDAF12 agonist: activators of H. contortus DAF-12 nuclear receptor | HEK293 hcDAF-12 lit1-tk-luc reporter, luminescence; 0% DMSO, 100% Δ7-dafachronic acid | AID 652067 | 370,000 tested, 1.4% active | activation, % at 6.8 µM;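 active = activation above the mean of all tested compounds plus 3 SD, cut at about 5.5% in these data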
ssDAF12 agonist: S. stercoralis DAF-12 activation, primary screen; HEK293 ssDAF-12/GRIP1 lit1-tk-luc reporter, luminescence; % of 3 µM dafachronic acid response; activation, % at 6.8 µM; 370,000 tested, 1% active; AID 652126;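 active = activation above the mean over all tested compounds plus 3 SD, cut at about 0.9% in these data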
DAX1 inh-1: NR0B1 (DAX1) inhibition; P51843; HEK293 Gal4-DAX1 luciferase reporter, luminescence; inhibition, % at 6.75 µM; 340,000 tested, 0.99% active;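 active = inhibition above the mean over all tested compounds plus 3 SD, cut at about 4.2% in these data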;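 note: inhibition shows as a rise in luminescence from relieved DAX1 repression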
Target sequence (P51843 207-470 limits assumed): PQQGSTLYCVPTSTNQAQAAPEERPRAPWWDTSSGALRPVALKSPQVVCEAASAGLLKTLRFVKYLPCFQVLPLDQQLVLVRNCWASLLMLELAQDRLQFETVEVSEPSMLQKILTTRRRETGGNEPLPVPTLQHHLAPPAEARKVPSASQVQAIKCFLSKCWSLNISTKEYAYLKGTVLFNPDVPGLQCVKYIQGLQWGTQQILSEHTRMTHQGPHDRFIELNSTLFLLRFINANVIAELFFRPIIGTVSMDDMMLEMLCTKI
AHR activator: activators of human aryl hydrocarbon receptor; AID 2796; P35869; 320,000 tested, 2.5% active; AHR-responsive luciferase reporter cells, luminescence; activation, % at 5 µM; in the data active = activation above about 47%
hgDAF-12 ag: activates the H. glycines DAF-12 receptor ligand-binding domain | HEK293 GAL4-hgDAF12 UAS-luciferase reporter, agonist luminescence; normalized to butyrate control | activation, % at 6.8 µM | 370,000 tested, 1.8% active | AID 687014;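 active = activation above a cutoff set at the mean of all screened compounds plus 3 SD, cut at about 10% in these data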
DAX1 inh-2: inhibitors of DAX1 repression of SF-1 activated StAR promoter; inhibition, % at 6.8 µM; 370,000 tested, 1.1% active; HEK293T StAR-luciferase reporter, SF-1/DAX-1 repression relief; AID 652010;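 active = inhibition above the mean over all tested compounds plus 3 SD, cut at about 3.6% in these data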;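 note: higher inhibition means more luminescence from relief of DAX-1 repression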
LXR ag: LXR-beta agonism as hcDAF-12 counter-screen. shares compounds with hcDAF12 agonist. HEK293 Gal4-LXR tk-luc reporter, luminescence, 24 h; normalized: DMSO 0%, positive control 100%. activation, % at 6.8 µM. 3,400 tested, under 10 active;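 active = mean percent activation of the reporter above a cutoff set as the average over tested compounds plus their standard deviation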
hcDAF12 conf: hcDAF-12 agonism, confirmation assay; shares compounds with hcDAF12 agonist; AID 743032; 3,400 tested, 61% active; HEK293 hcDAF-12 lit1-tk-luc reporter, luminescence; % of Δ7-dafachronic acid response; activation, % at 6.8 µM;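 active = mean activation across triplicate tests above the threshold derived from the earlier primary screen, cut at about 5.5% in these data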
Large screens that a line does not name were inactive (follow-up assays come after a bar, where shown). Rows were chosen to be rich in hits. Some 5.7% of all compounds tested hit in one or more screens of this group.

O=C(NCCc1cccc(Cl)c1)c1cc([N+](=O)[O-])ccc1Cl	hcDAF12 agonist 6.7 | LXR ag inactive | hcDAF12 conf inactive
CCC(=O)N(Cc1cc2ccccc2[nH]c1=O)C(C)C	none
COc1cccc(C(=O)Nc2cccc(SC)c2)c1	none
CCC1CCC(N2CCN(c3cccc(OC)c3)CC2)CC1 (configuration not stated)	hcDAF12 agonist 8.1 (no result: AHR activator) | LXR ag inactive | hcDAF12 conf inactive
O=C(CSc1nnc(-c2ccccc2O)o1)N1CCOCC1	hcDAF12 agonist 11 (no result: AHR activator) | LXR ag inactive | hcDAF12 conf inactive
CC(C)(O)CNC(=O)C(Cc1ccccc1)N1C(=O)c2ccccc2C1=O (configuration not stated)	none
CC(NC(=O)c1ccccc1Cl)C(=O)Nc1ccc2c(c1)OCO2 (configuration not stated)	none (no result: AHR activator)
c1ccc(-c2noc(-c3ccc4c(c3)OCO4)n2)nc1	none
c1csc(-c2ccc(N3CCOCC3)nn2)c1	hcDAF12 agonist 6.6, hgDAF-12 ag 13.2 | LXR ag inactive | hcDAF12 conf 5.8
O=C(NC1CCOc2ccccc21)C1CCCC1 (configuration not stated)	hcDAF12 agonist 6.7 | LXR ag inactive | hcDAF12 conf inactive
CC(C)(C)NC(=O)COC(=O)c1nsc(Cl)c1Cl	none
COc1ccc(-n2c(C)cc(C3=NNC(=NC4CC4)SC3)c2C)cc1	none (no result: AHR activator)
O=C1CC(c2ccccc2)CC(O)=C1C=NCCCN1CCOCC1 (configuration not stated)	none
CC(C)CN(C(=O)COC(=O)c1ccc(Br)o1)c1c(N)n(Cc2ccccc2)c(=O)[nH]c1=O	none
CCCc1nc2c(C)cc(Br)cn2c1Cc1ccccc1	hcDAF12 agonist 11, ssDAF12 agonist 1.0 (no result: DAX1 inh-1, AHR activator) | LXR ag inactive | hcDAF12 conf 7.4
FC(F)(F)c1nc2ccccc2nc1N/N=C\c1ccccc1	none
Cc1cc(Br)cn2c(Cc3ccccc3)c(-c3cccc(Cl)c3)nc12	hcDAF12 agonist 7.0 (no result: DAX1 inh-1, AHR activator) | LXR ag inactive | hcDAF12 conf inactive
Cc1ccc2[nH]c(=O)c(CN(Cc3ccccc3)Cc3nnnn3C3CCCC3)cc2c1	hcDAF12 agonist 14, ssDAF12 agonist 2.5 | LXR ag inactive | hcDAF12 conf inactive
Cc1cccn2cc(-c3ccc(F)cc3)nc12	hcDAF12 agonist 12, ssDAF12 agonist 1.8, hgDAF-12 ag 11, DAX1 inh-2 3.9 | LXR ag inactive | hcDAF12 conf 9.7
CN(C)c1ccc(C(=O)Nc2nc3c(s2)CCCC3)cc1	hcDAF12 agonist 7.7, hgDAF-12 ag 12, DAX1 inh-2 3.8 | LXR ag inactive | hcDAF12 conf 8.4
N#Cc1c(N)nc2c(c1-c1ccncc1)CCCCC2	none
O=[N+]([O-])c1cccc(S(=O)(=O)NCCc2cccs2)c1	none
COc1ccc(-c2cc(-c3ccc(OC)c(OC)c3)n[nH]2)c(O)c1	none
O=C(Nc1ccc2[nH]ccc2c1)c1ccccc1	hcDAF12 agonist 9.2, hgDAF-12 ag 12 | LXR ag inactive | hcDAF12 conf 9.5
c1ccc(Nc2ncnc3sccc23)cc1	none
Cc1onc(-c2c(Cl)cccc2Cl)c1C(=O)NCc1ccc(S(N)(=O)=O)cc1	none
O=C(c1sc2cc([N+](=O)[O-])ccc2c1Cl)N1CCCCC1	none
O=C(Nc1nc2c(ccc3ccccc32)s1)c1ccco1	hcDAF12 agonist 6.7, AHR activator 66 | LXR ag inactive | hcDAF12 conf inactive
Cc1ccc(C2=NO[C@@](CC(=O)O)(C(=O)Nc3ccc4c(c3)OCCO4)C2)cc1	none (no result: AHR activator)
COC(=O)CN1C(c2cccc(Cl)c2)=Nc2ccc(Cl)cc2C1c1ccccc1 (configuration not stated)	hcDAF12 agonist 10 | LXR ag inactive | hcDAF12 conf inactive
